Laboratory results reported in PubChem BioAssay (EPA / NIEHS).
Active and inactive are the calls of the source. How the source made its calls: active means hit-call score of the fitted dose curve at least 0.9, where 1 is the maximum; inactive means score below 0.9.

Tests used:
[1] = read-out: TIMP metallopeptidase inhibitor 1 (TIMP1), TIMP1 (gene 7076); experiment: BSK_hDFCGF_TIMP1: BioMAP Diversity Plus: hDFCGF Assay for TIMP metallopeptidase inhibitor 1 (TIMP1) Biomarker Activity (AID 2283062); settings: primary human foreskin fibroblasts; actives raise or lower the signal
How it was run: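 Primary human foreskin fibroblasts in the hDFCGF system were dosed with compound for 24 h, then TIMP-1 was measured by ELISA. Activity was fitted bidirectionally relative to DMSO control; parallel SRB staining assessed cytotoxicity.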

[2] = read-out: Monokine induced gamma interferon (MIG), CXCL9 (gene 4283); experiment: BSK_hDFCGF_MIG: BioMAP Diversity Plus: hDFCGF Assay for Monokine induced gamma interferon (MIG) Biomarker Activity (AID 2283063); settings: primary human foreskin fibroblasts; actives raise or lower the signal
How it was run: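 ELISA read-out of MIG from primary human dermal fibroblasts 24 h post-dosing. Gain or loss of signal fitted bidirectionally, DMSO as baseline.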

[3] = read-out: Matrix Metallopeptidase 1 (MMP1), MMP1 (gene 4312); experiment: BSK_hDFCGF_MMP1: BioMAP Diversity Plus: hDFCGF Assay for Matrix Metallopeptidase 1 (MMP1) Biomarker Activity (AID 2283064); settings: primary human foreskin fibroblasts; actives raise or lower the signal
How it was run: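 Primary human foreskin fibroblasts in the hDFCGF system were dosed with test chemical, and MMP1 was measured by ELISA 24 h later. Values come from bidirectional curve fitting against the DMSO baseline.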

[4] = read-out: Vascular cell adhesion molecule 1 (VCAM1), VCAM1 (gene 7412); experiment: BSK_hDFCGF_VCAM1: BioMAP Diversity Plus: hDFCGF Assay for Vascular cell adhesion molecule 1 (VCAM1) Biomarker Activity (AID 2283065); settings: primary human foreskin fibroblasts; actives raise or lower the signal;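 on AC50: VCAM-1 protein level quantified by ELISA after 24 h chemical exposure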
How it was run: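 Primary human foreskin fibroblasts (hDFCGF system) were dosed with chemical and VCAM-1 was measured by ELISA 24 h later. Bidirectional curve fitting used DMSO as negative control and activity baseline.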

[5] = read-out: Plasminogen activator inhibitor-1 (PAI1), SERPINE1 (gene 5054); experiment: BSK_hDFCGF_PAI1: BioMAP Diversity Plus: hDFCGF Assay for Plasminogen activator inhibitor-1 (PAI1) Biomarker Activity (AID 2283066); settings: primary human foreskin fibroblasts; actives raise or lower the signal
How it was run: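 Primary dermal fibroblasts (human foreskin), hDFCGF system; compound 24 h; PAI-1 by ELISA; bidirectional fit vs DMSO control.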

[6] = read-out: Intercellular Adhesion Molecule 1 (ICAM1), ICAM1 (gene 3383); experiment: BSK_KF3CT_ICAM1: BioMAP Diversity Plus: KF3CT Assay for Intercellular Adhesion Molecule 1 (ICAM1) Biomarker Activity (AID 2283067); settings: primary human keratinocytes with fibroblasts; actives raise or lower the signal
How it was run: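 Human keratinocyte plus foreskin fibroblast primary co-culture was exposed to chemical for 24 h. ICAM-1 was then quantified by ELISA, and the data were fit bidirectionally against DMSO as the negative control and baseline.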

[7] = read-out: Interferon-gamma inducible Protein 10 (IP10), CXCL10 (gene 3627); experiment: BSK_KF3CT_IP10: BioMAP Diversity Plus: KF3CT Assay for Interferon-gamma inducible Protein 10 (IP10) Biomarker Activity (AID 2283068); settings: primary human keratinocytes with fibroblasts; actives raise or lower the signal
How it was run: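 KF3CT co-culture (keratinocytes + foreskin fibroblasts), 24 h compound, IP-10 by ELISA; bidirectional fit vs DMSO baseline.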

[8] = BSK_KF3CT_SRB: Viability Assessment in the BioMAP Diversity Plus: KF3CT Assay (AID 2283069); settings: primary human keratinocytes with fibroblasts;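 further: total protein by sulforhodamine B staining as a cytotoxicity measure; read 24 h after compound addition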
How it was run: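 Human primary keratinocyte plus foreskin fibroblast co-culture exposed to chemicals for 24 h. Total protein measured by 0.1% sulforhodamine B staining after 10% TCA fixation, read at 560 nm; bidirectional fitting versus DMSO baseline.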

[9] = read-out: Interleukin-1 alpha (IL1a), IL1A (gene 3552); experiment: BSK_KF3CT_IL1a: BioMAP Diversity Plus: KF3CT Assay for Interleukin-1 alpha (IL1a) Biomarker Activity (AID 2283070); settings: primary human keratinocytes with fibroblasts; actives raise or lower the signal
How it was run: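 Human keratinocyte plus foreskin fibroblast primary co-culture, sampled 24 h after chemical dosing. IL-1a measured by ELISA; responses fitted bidirectionally against DMSO baseline (negative control), so gain or loss of signal both count.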

[10] = read-out: TIMP metallopeptidase inhibitor 2 (TIMP2), TIMP2 (gene 7077); experiment: BSK_KF3CT_TIMP2: BioMAP Diversity Plus: KF3CT Assay for TIMP metallopeptidase inhibitor 2 (TIMP2) Biomarker Activity (AID 2283071); settings: primary human keratinocytes with fibroblasts; actives raise or lower the signal
How it was run: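 Cells: human keratinocytes co-cultured with foreskin fibroblasts. Treat with chemical, 24 h. Measure TIMP-2 by ELISA; fit curves bidirectionally vs DMSO baseline.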

[11] = read-out: Transforming growth factor beta 1 (TGFb1), TGFB1 (gene 7040); experiment: BSK_KF3CT_TGFb1: BioMAP Diversity Plus: KF3CT Assay for Transforming growth factor beta 1 (TGFb1) Biomarker Activity (AID 2283072); settings: primary human keratinocytes with fibroblasts; actives raise or lower the signal
How it was run: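 Primary human skin cells (keratinocytes, foreskin fibroblasts) were co-cultured, exposed to test chemical and sampled at 24 h. TGF-b1 levels were measured by ELISA and fitted bidirectionally relative to DMSO.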

[12] = read-out: C-C motif chemokine 2 (Homo sapiens) (UniProt P13500); experiment: BSK_KF3CT_MCP1: BioMAP Diversity Plus: KF3CT Assay for Monocyte Chemoattractant Protein 1 (MCP1/CCL2) Biomarker Activity (AID 2283073); settings: primary human keratinocytes with fibroblasts; actives raise or lower the signal
How it was run: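 Human keratinocyte plus foreskin fibroblast primary co-culture exposed to chemical for 24 h. MCP-1 levels measured by ELISA. Bidirectional curve fitting relative to DMSO negative control as baseline.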

[13] = read-out: Matrix Metallopeptidase 9 (MMP9), MMP9 (gene 4318); experiment: BSK_KF3CT_MMP9: BioMAP Diversity Plus: KF3CT Assay for Matrix Metallopeptidase 9 (MMP9) Biomarker Activity (AID 2283074); settings: primary human keratinocytes with fibroblasts; actives raise or lower the signal;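 on AC50: MMP9 protein level quantified by ELISA in the co-culture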
How it was run: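 Keratinocyte plus foreskin fibroblast human primary skin co-culture was dosed with chemical and MMP-9 was quantified by ELISA 24 h later. Bidirectional curve fitting used DMSO as negative control and activity baseline.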

CD40, CD40 (gene 958) = experiment: BSK_LPS_CD40: BioMAP Diversity Plus: LPS Assay for CD40 Biomarker Activity (AID 2283076); settings: primary human HUVEC with PBMC; actives raise or lower the signal
How it was run: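 Primary human umbilical vein endothelial cells co-cultured with peripheral blood mononuclear cells, LPS-stimulated, were dosed with chemical and read 24 h later. CD40 levels were measured by ELISA and fitted bidirectionally against DMSO as negative control and baseline.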

[14] = read-out: E-selectin (Homo sapiens) (UniProt P16581); experiment: BSK_LPS_Eselectin: BioMAP Diversity Plus: LPS Assay for Eselectin Biomarker Activity (AID 2283077); settings: primary human HUVEC with PBMC; actives raise or lower the signal
How it was run: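 Human umbilical vein endothelial cells co-cultured with peripheral blood mononuclear cells under LPS stimulation; E-selectin measured by ELISA 24 h after chemical dosing. Activity fitted bidirectionally against DMSO as negative control and baseline.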

[15] = read-out: Interleukin-8 (IL8), CXCL8 (gene 3576); experiment: BSK_LPS_IL8: BioMAP Diversity Plus: LPS Assay for Interleukin-8 (IL8) Biomarker Activity (AID 2283078); settings: primary human HUVEC with PBMC; actives raise or lower the signal
How it was run: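 Human umbilical vein endothelial cells co-cultured with PBMC were stimulated with LPS; IL-8 levels were measured by ELISA 24 h after chemical dosing. Activity was fitted bidirectionally against DMSO as negative control and baseline.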

[16] = BSK_LPS_SRB: Viability Assessment in the BioMAP Diversity Plus: LPS Assay (AID 2283079); settings: primary human HUVEC with PBMC;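 further: total protein by sulforhodamine B absorbance as a cytotoxicity measure; measured one day after compound addition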
How it was run: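 Human umbilical vein endothelial cells co-cultured with PBMC (LPS system) were dosed for 24 h. Total protein was stained with 0.1% sulforhodamine B after 10% TCA fixation, read at 560 nm, and fitted bidirectionally against DMSO baseline.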

[17] = read-out: Interleukin-1 alpha (IL1a), IL1A (gene 3552); experiment: BSK_LPS_IL1a: BioMAP Diversity Plus: LPS Assay for Interleukin-1 alpha (IL1a) Biomarker Activity (AID 2283080); settings: primary human HUVEC with PBMC; actives raise or lower the signal
How it was run: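 Human umbilical vein endothelial cells co-cultured with peripheral blood mononuclear cells were LPS-stimulated and exposed to test chemicals for 24 h. IL-1 alpha was quantified by ELISA, with bidirectional curve fitting against DMSO as the negative control and baseline.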

[18] = read-out: Monocyte Chemoattractant Protein-1 (MCP1), CCL2 (gene 6347); experiment: BSK_LPS_MCP1: BioMAP Diversity Plus: LPS Assay for Monocyte Chemoattractant Protein-1 (MCP1) Biomarker Activity (AID 2283081); settings: primary human HUVEC with PBMC; actives raise or lower the signal;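 on AC50: co-culture stimulated with LPS; secreted MCP-1 protein quantified by ELISA in culture supernatant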
How it was run: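 HUVEC plus PBMC co-culture (human primary cells, LPS system) exposed to test chemical for 24 h; MCP-1 measured by ELISA. Bidirectional curve fitting against DMSO baseline; parallel SRB total-protein staining flags overt cytotoxicity.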

[19] = read-out: urokinase plasminogen activator (uPA), PLAU (gene 5328); experiment: BSK_KF3CT_uPA: BioMAP Diversity Plus: KF3CT Assay for urokinase plasminogen activator (uPA) Biomarker Activity (AID 2283075); settings: primary human keratinocytes with fibroblasts; actives raise or lower the signal
How it was run: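 Human keratinocyte plus foreskin fibroblast primary co-culture exposed to chemical for 24 h. uPA levels were quantified by ELISA, and activity was fitted bidirectionally against a DMSO negative-control baseline.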

Measured: AC50

E-selectin (Homo sapiens), sequence (P16581 whole entry, looked up): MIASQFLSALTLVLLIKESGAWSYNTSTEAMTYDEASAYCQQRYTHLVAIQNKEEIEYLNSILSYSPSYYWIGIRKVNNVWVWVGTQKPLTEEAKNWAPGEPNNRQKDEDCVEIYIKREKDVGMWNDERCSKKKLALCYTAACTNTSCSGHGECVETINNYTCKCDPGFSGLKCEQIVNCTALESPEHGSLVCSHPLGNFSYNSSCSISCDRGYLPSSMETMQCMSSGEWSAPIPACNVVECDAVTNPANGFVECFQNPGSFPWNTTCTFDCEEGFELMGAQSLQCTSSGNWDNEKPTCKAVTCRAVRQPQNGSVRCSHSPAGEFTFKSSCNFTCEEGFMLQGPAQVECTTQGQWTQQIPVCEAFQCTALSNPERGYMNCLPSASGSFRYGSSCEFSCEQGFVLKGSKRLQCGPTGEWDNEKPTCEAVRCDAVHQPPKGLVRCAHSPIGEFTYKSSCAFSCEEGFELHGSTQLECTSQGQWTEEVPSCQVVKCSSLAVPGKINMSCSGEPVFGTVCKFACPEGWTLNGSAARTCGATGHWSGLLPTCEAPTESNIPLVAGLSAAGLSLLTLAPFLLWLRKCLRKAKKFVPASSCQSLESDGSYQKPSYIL

CCOC(=O)CCC(=O)OCC
not listed: [19]
inactive: all other assays above

CN[C@H]1CC[C@@H](c2ccc(Cl)c(Cl)c2)c2ccc(S(N)(=O)=O)cc21
active: [1] 31.4 µM | [2] 34.5 µM | [3] 32.2 µM | [4] 11.9 µM | [5] 23.9 µM | [6] 31.6 µM | [7] 28.3 µM | [8] 30.6 µM | [9] 29.1 µM | [10] 25.3 µM | [11] 19.9 µM | [12] 14.9 µM | [13] 20.9 µM | [19] 18.6 µM | CD40, CD40 (gene 958) 20 µM | [14] 30.5 µM | [15] 20 µM | [17] 24.1 µM | [18] 18.7 µM

Cc1ccc2ncccc2c1
not listed: [19]
inactive: all other assays above

Cc1ccccc1Cl
not listed: [12]
inactive: all other assays above
